Measurements taken from PubChem BioAssay (NCATS).
Records with an inconclusive call do not appear. Calls of active or inactive are those of the source. Calls come from the whole dose curve; as a rule, active = well fitted cell-killing curve with a large enough effect; inconclusive = small, poorly fitted or top-dose-only effect, or effect the other way; inactive = no such curve, though single readings can be large or run the other way.

assay: Quantitative High-Throughput drug screen in 47 multiple myeloma cell lines against the NCATS MIPE library collection: FR4_PLB cell viability assay (AID 1918924; note: nearly all actives have a fitted effect of over 35% in size); conditions: FR4_PLB myeloma cells viability, CellTiter-Glo ATP, 48 h; series mostly up to 45.8 µM
Procedure, shortened: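 Viability readout: CellTiter-Glo luminescence following 5 min room-temperature incubation with reagent. Prior exposure: 48 h, 37C, humidified 5% CO2, 500 cells per well.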
Potency is the fitted concentration of half-maximal effect.

| Compound | Potency |
| --- | --- |
| COc1cc(-c2nn(C3CCC(N4CCN(C(C)=O)CC4)CC3)c3ncnc(N)c23)ccc1NC(=O)c1cc2ccccc2n1C (stereo unspecified) | 5.26 µM (active) |
| Clc1cccc(-c2nnnn2Cc2cccnc2)c1Cl | inactive |
| COc1ccc2c(c1)CC[C@@H](CN(C)CC(=O)O)[C@H]2c1ccccc1 | 1.05 µM (active) |
| Cn1c(=O)n(-c2ccc(C(C)(C)C#N)cc2)c2c3cc(-c4cnc5ccccc5c4)ccc3ncc21 | 0.0093 µM (active) |
| Nc1cccc(-c2cc3c(Oc4cccc(O)c4)ncnc3[nH]2)c1 | 14.8 µM (active) |
| O=c1c2ccccc2nc2n1CCc1c-2[nH]c2ccccc12 | inactive |
| Clc1cccc(-n2nnnc2NCc2ccccc2Oc2ccccn2)c1Cl | inactive |
| CC(C)c1noc(N2CCC(COc3ccc(-c4ccc(S(C)(=O)=O)cc4)nc3)CC2)n1 | 6.62 µM (active) |
| CS(=O)(=O)c1ccc(-c2cnc(N)c(C(=O)Nc3ccccc3)n2)cc1 | 18.7 µM (active) |
| NC(=O)c1cccc2cn(-c3ccc([C@@H]4CCCNC4)cc3)nc12 | inactive |
| C1Cc2[nH]nc(-c3nn[nH]n3)c2C1 | inactive |
